The text below walks through data of PubChem BioAssay (NCI).

What all share (assay): NCI-60 one-dose screen, 48 h (100 = growth as untreated, 0 = no growth, -100 = all killed)
What all share (settings): 10 µM unless noted

In assay [1] the test system is NCI-H23 lung.
In assay [2] the test system is NCI-H322M lung.
Assay [3] deals with HOP-62 NSCLC.
The test system of assay [4] is NCI-H460 lung.
In assay [5] the test system is HOP-92 NSCLC.
The subject of assay [6] is NCI-H522 lung.
The subject of assay [7] is A549/ATCC NSCLC.
Assay [8] relates to 786-0 renal.
In assay [9] the test system is COLO 205 colon.
Assay [10] relates to DU-145 prostate.

About 83,000 compounds went through this panel and 20% of them were active in at least one assay; those are over-represented in the sample as a whole.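 Interpretation: 100, growth as untreated; towards 0, rising growth inhibition; 0, no net growth; 0 to -100, cell death. Compounds scoring below 10 were considered active.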 Unmarked numbers belong to inactive results. The source made the active and inactive calls.

For `CC(C)(C)c1ccc(C2CC(=O)C3=C(C2)Nc2ccccc2N(C(=O)c2ccccc2Cl)C3c2ccc(F)cc2)cc1` (stereo not given), the growth in assay [1] is 3.17% (active); in assay [2] it was -9.78% (active); in [3] it was 25.3%; in assay [4], -0.748% (active); in assay [5], 58.5%; in [6], 14.7%. Further, the growth in [7] is -3.2% (active); in assay [8], 51.8%; in assay [9], -63.5% (active); in [10], 37%.
As to `COCCN(C(=O)Cc1cccs1)C(C(=O)NCc1ccc(OC)cc1)c1ccc(C(C)C)cc1` (stereo not given), the growth in assay [1] is 86.4%; in [2] it was 92.2%; in assay [3] it was 97.8%; in assay [4], 78.2%; in assay [5], -3.71% (active); in assay [6], 80.7%. Also, the growth in assay [7] is 87.2%; in assay [8], 95%; in [9], 104%; in [10] it was 63.5%.
In the case of `COc1ccc(Br)c(/C=C2\SC(=Nc3ccc(O)cc3)NC2=O)c1`, the growth is 92.1% in [1]; 99.8% in assay [2]; 96.2% in assay [3]; 102% in assay [4]; 83.2% in [5]; 77.2% in assay [6]. Also, the growth in assay [7] was 87.2%; in assay [8], 82.8%; in assay [9], 102%; in [10] it was 98.1%.
For the compound `CN1CCN(c2nc(Nc3ccc(O)cc3)nc3ccccc23)CC1`, the growth in assay [1] was 74.8%; in assay [2] it was 68%; in assay [3], 74.5%; in assay [4] it was 13.9%; in [5], 89.6%; in assay [6], 37.5%. The growth in assay [7] is 42.5%; in [8], 64.2%; in assay [9], 44.1%; in assay [10], 63%.
In the case of `CSc1nc2c(c(=O)n1C)N=C1c3ccccc3C(=O)C1C(c1ccccc1)N2` (stereo not given), the growth in [1] is 85%; in assay [2] it was 95.1%; in assay [3], 76.9%; in assay [4], 76.2%; in assay [5], 28.7%; in assay [6] it was 103%. Also, the growth was 81.6% in assay [7], 91.9% in [8], 73.5% in assay [9] and 81.9% in [10].
As for `CN(C)/C=C1\SC(=Nc2ccc(Cl)cc2)NC1=O`, the growth is 103% in [1]; 108% in [2]; 114% in assay [3]; 102% in [4]; 102% in assay [5]; 95.8% in assay [6]. Also, the growth is 100% in assay [7], 99.8% in assay [8], 119% in [9] and 108% in [10].
`O=c1[nH]nnc2c1ncn2C1OC(CO)C(O)C1O` (stereo not given): the growth in assay [1] is 63.3%; in assay [2], 71.1%; in assay [3], 66.7%; in [4], 33.1%; in [5], 35.7%; in assay [6], 58%. Besides, the growth in assay [7] is 49.7%; in assay [8] it was 54.4%; in [9] it was 34.4%; in assay [10], 26.8%.
As to `COc1cc(NC(=O)CCSc2nc3ccccc3c(=O)n2Cc2ccccc2)cc(OC)c1OC`, the growth in assay [1] was 89.7%; in assay [2], 75.8%; in [3] it was 92.8%; in assay [4], 94.6%; in [5] it was 54.5%; in assay [6] it was 4.12% (active). The growth is 72.7% in [7], 83.4% in assay [8], 118% in [9] and 97.5% in assay [10].
As to `COc1ccc(/C=C/C(=O)c2ccc3cc(OC)c(OC)cc3c2)cc1OC`, the growth is 51.7% in [1]; 56% in [2]; 36% in assay [3]; 40.7% in assay [4]; 51.4% in assay [5]; 31.9% in assay [6]. Further, the growth in assay [7] was 19.5%; in assay [8], 42.9%; in assay [9] it was 25.9%; in assay [10], 46.7%.
Consider `COC(=O)/C(CCC=C(C)C)=C1\[C@@H](OC(C)=O)C[C@@]2(C)[C@H]1C[C@@H](O)[C@H]1[C@@]3(C)CC[C@H](NC(=O)c4cnccn4)[C@@H](C)[C@@H]3CC[C@@]12C`, for which the growth in [1] was 103%; in assay [2], 108%; in assay [3], 102%; in [4], 109%; in assay [5], 100%; in assay [6], 89.6%. The growth was 97.9% in [7], 92.2% in [8], 110% in assay [9] and 93.7% in assay [10].
As to `c1ccc(CNc2nc(Nc3ccccc3)nc3ccccc23)cc1`, the growth was 64.6% in assay [1]; 46.5% in assay [2]; -9% (active) in assay [3]; 48.2% in [4]; -2.52% (active) in assay [5]; 40.7% in [6]. For the same compound, the growth in [7] was 29.6%; in assay [8], 38.5%; in [9], 75.1%; in [10], 40.5%.
Regarding `C1CCN(c2nc(N3CCCCC3)nc(N3CCOCC3)n2)CC1`, the growth in assay [1] was 95.7%; in assay [2], 105%; in [3], 94.3%; in assay [4] it was 109%; in assay [5], 112%; in [6], 78%. Moreover, the growth was 87% in assay [7], 97.3% in assay [8], 107% in [9] and 119% in [10].
Turning to `CCc1ccc(CNCC(O)c2ccccc2)cc1` (stereo not given), the growth was 69.1% in [1]; 75.6% in assay [2]; 76.6% in assay [3]; 77% in assay [4]; 12.7% in assay [5]; 77.7% in assay [6]. Further, the growth in assay [7] was 73.8%; in assay [8], 87.5%; in assay [9] it was 7.32% (active); in assay [10], 79.7%.
Regarding `COc1ccc(CCN2C(=O)/C(=C/c3ccc(C4Oc5ccccc5C5CC(c6cccc(OC)c6)=NN54)cc3)SC2=S)cc1` (stereo not given), the growth in assay [1] is 99.8%; in [2], 103%; in assay [3], 100%; in assay [4] it was 101%; in assay [5] it was 96.2%; in [6], 90.3%. Further, the growth in assay [7] was 103%; in [8], 105%; in assay [9], 107%; in assay [10], 101%.
Take `CCOc1ccc2c(c1)CN(Cc1ccc(Cl)cc1)CO2`: the growth in [1] was 80.8%; in assay [2] it was 69.1%; in assay [3], -7.93% (active); in [4], 40.1%; in assay [5], 43.4%; in assay [6] it was 72.9%. The growth in assay [7] was 18.7%; in assay [8], 6.53% (active); in assay [9], 76.7%; in assay [10] it was 38.3%.
Turning to `COc1ccc(-c2nsc3c2NC(=O)CC3c2ccc3c(c2)OCCO3)cc1` (stereo not given), the growth was 29% in assay [1]; 74.8% in [2]; 34.8% in assay [3]; 6.65% (active) in [4]; 66.1% in assay [5]; -15.2% (active) in [6]. For the same compound, the growth in assay [7] is 28.9%; in assay [8] it was 28.3%; in assay [9], -70.4% (active); in [10], 5.37% (active).
Regarding `COc1ccc(C2C3=C(COC3=O)N(CCO)c3cc4c(cc32)OCCO4)cc1` (stereo not given), the growth was 97.2% in assay [1]; 125% in assay [2]; 80.4% in assay [3]; 77.4% in assay [4]; 102% in assay [5]; 58.2% in assay [6]. Further, the growth in assay [7] was 76.6%; in assay [8], 87.5%; in [9], 84.2%; in assay [10], 106%.
Consider `COc1ccc(C2C3=C(COC3=O)N(CCO)c3cc4c(cc32)CCC4)cc1OC` (stereo not given), for which the growth in [1] is 29.8%; in [2], 35.3%; in [3] it was 31.6%; in assay [4], -15.1% (active); in [5] it was 91.9%; in assay [6] it was -33.7% (active). Besides, the growth in assay [7] is 19.5%; in assay [8], 26.7%; in [9] it was 14.9%; in assay [10] it was -28.1% (active).
For the compound `CCn1c(Cc2ccccc2Nc2c(Cl)cccc2Cl)nnc1SCC(=O)NN1C(=O)/C(=C/c2cccc(OC)c2OC)SC1=S`, the growth in [1] was 98.4%; in assay [2] it was 99%; in [3], 98.6%; in [4] it was 103%; in assay [5], 96.9%; in assay [6] it was 86.8%. The growth in [7] is 96.3%; in [8], 104%; in assay [9], 112%; in [10], 105%.
Regarding `O=C1N=c2ccccc2=C1c1sc(=Nc2ccccc2)n(Nc2ccccc2)c1O`, the growth is 102% in assay [1]; 107% in [2]; 100% in assay [3]; 101% in assay [4]; 102% in assay [5]; 90.9% in assay [6]. Further, the growth is 108% in [7], 101% in [8], 116% in assay [9] and 115% in [10].
As for `O=C1Nc2ccccc2/C1=C/c1ccc[nH]1`, the growth in assay [1] is 84.9%; in [2], 88%; in assay [3], 78.8%; in assay [4], 85.9%; in assay [5] it was 104%; in assay [6], 90.9%. The growth in assay [7] is 92.9%; in assay [8], 96.3%; in assay [9], 106%; in assay [10], 101%.
Take `CN(CCc1ccccc1)C(=S)N(C(=O)c1ccc([N+](=O)[O-])cc1)c1ccc(Cl)cc1`: the growth in [1] was 97.5%; in assay [2] it was 102%; in assay [3], 102%; in [4], 102%; in assay [5] it was 67%; in assay [6], 100%. Further, the growth is 98.2% in [7], 88% in assay [8], 109% in [9] and 73.1% in assay [10].
As to `COc1cc(C2C3=C(COC3=O)N(CCO)c3cc4c(cc32)CCC4)cc(OC)c1O` (stereo not given), the growth in assay [1] was 45.1%; in assay [2], 53.1%; in [3], 41.2%; in assay [4], -22.7% (active); in [5], 97.5%; in [6], -24.5% (active). The growth in assay [7] was 18.1%; in assay [8] it was 27%; in assay [9], 13.6%; in [10], -25.8% (active).
As for `O=C(CSc1nc2ccccc2c(=O)n1-c1ccccc1)Nc1ccc(C(=O)/C=C/c2ccc(Cl)cc2)cc1`, the growth is 93.4% in assay [1]; 101% in assay [2]; 107% in assay [3]; 100% in assay [4]; 97.1% in assay [5]; 85.3% in [6]. Besides, the growth was 97% in assay [7], 102% in assay [8], 108% in assay [9] and 109% in [10].
Consider `N#C/C(=C\c1c(-c2ccccc2)[nH]c2ccccc12)S(=O)(=O)c1ccccc1`, for which the growth in assay [1] was 40.7%; in assay [2], 60%; in [3] it was 39.2%; in assay [4] it was 16.1%; in assay [5], 53%; in [6], 54.9%. Moreover, the growth was 45.5% in assay [7], 51.3% in assay [8], 12.8% in [9] and 21.2% in assay [10].
On to `COc1cc(/C=C/C(=O)c2c(C)nc3ccccc3c2/C=C/c2ccccc2)cc(OC)c1OC`, for which the growth in [1] was 10.9%; in assay [2], 21%; in [3], 22.2%; in assay [4], -33.3% (active); in assay [5] it was 14.6%; in [6], -21% (active). The growth in [7] was 8.71% (active); in assay [8], 18.2%; in assay [9], 4.78% (active); in assay [10] it was -0.597% (active).
